Tests used:
Assay in all cases: SPOT peptide array binding signal intensity (averaged, normalized) (arbitrary units (background-subtracted, floor 0; scale differs between SH3 domains)); higher = stronger binding of the SH3 domain to the peptide
AgAbp1 = molecular target: AgAbp1
Outline: (§1)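 Binding signal is given in arbitrary units that differ between domains and is the normalized, background-subtracted spot intensity averaged across replicates. Each GST-SH3 fusion from one of four yeast species was made in E. coli BL21(DE3), purified on glutathione Sepharose and incubated at 10 μg/ml overnight at 4°C on cellulose-bound synthetic 15-mer peptides in which cysteines were replaced by serines. Detection used anti-GST antibody, an HRP anti-mouse secondary and luminol, followed by imaging and Genespotter quantification.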

AgBbc1 = molecular target: AgBbc1
Outline: as §1

AgBem1-D1 = molecular target: AgBem1-D1
Outline: as §1

AgBzz1-D1 = molecular target: AgBzz1-D1
Outline: as §1

AgBzz1-D2 = molecular target: AgBzz1-D2
Outline: as §1

AgCyk3 = molecular target: AgCyk3
Outline: as §1

AgFus1 = molecular target: AgFus1
Outline: as §1

AgHof1 = molecular target: AgHof1
Outline: as §1

AgHse1 = molecular target: AgHse1
Outline: as §1

AgLsb1 = molecular target: AgLsb1
Outline: as §1

AgLsb4 = molecular target: AgLsb4
Outline: as §1

AgMyo5 = molecular target: AgMyo5
Outline: as §1

AgNbp2 = molecular target: AgNbp2
Outline: as §1

AgRvs167 = molecular target: AgRvs167
Outline: as §1

AgSho1 = molecular target: AgSho1
Outline: as §1

AgSla1-D1-D2 = molecular target: AgSla1-D1-D2
Outline: as §1

AgSla1-D3 = molecular target: AgSla1-D3
Outline: as §1

CaAbp1-D1 = molecular target: CaAbp1-D1
Outline: as §1

CaAbp1-D2 = molecular target: CaAbp1-D2
Outline: as §1

CaBbc1 = molecular target: CaBbc1
Outline: as §1

CaBem1-D1 = molecular target: CaBem1-D1
Outline: as §1

CaBzz1-D1 = molecular target: CaBzz1-D1
Outline: as §1

CaBzz1-D2 = molecular target: CaBzz1-D2
Outline: as §1

CaCyk3 = molecular target: CaCyk3
Outline: as §1

CaFus1 = molecular target: CaFus1
Outline: as §1

CaHof1 = molecular target: CaHof1
Outline: as §1

CaHse1 = molecular target: CaHse1
Outline: as §1

CaLsb1 = molecular target: CaLsb1
Outline: as §1

CaLsb4 = molecular target: CaLsb4
Outline: as §1

CaMyo5 = molecular target: CaMyo5
Outline: as §1

CaNbp2 = molecular target: CaNbp2
Outline: as §1

CaRvs167 = molecular target: CaRvs167
Outline: as §1

CaRvs167-3 = molecular target: CaRvs167-3
Outline: as §1

CaSho1 = molecular target: CaSho1
Outline: as §1

CaSla1-D1-D2 = molecular target: CaSla1-D1-D2
Outline: as §1

CaSla1-D3 = molecular target: CaSla1-D3
Outline: as §1

ScAbp1 = molecular target: ScAbp1
Outline: as §1

ScBbc1 = molecular target: ScBbc1
Outline: as §1

ScBem1-D1 = molecular target: ScBem1-D1
Outline: as §1

ScBzz1-D1 = molecular target: ScBzz1-D1
Outline: as §1

ScBzz1-D2 = molecular target: ScBzz1-D2
Outline: as §1

ScCyk3 = molecular target: ScCyk3
Outline: as §1

ScFus1 = molecular target: ScFus1
Outline: as §1

ScHof1 = molecular target: ScHof1
Outline: as §1

ScHse1 = molecular target: ScHse1
Outline: as §1

ScLsb1 = molecular target: ScLsb1
Outline: as §1

ScLsb2 = molecular target: ScLsb2
Outline: as §1

ScLsb3 = molecular target: ScLsb3
Outline: as §1

ScLsb4 = molecular target: ScLsb4
Outline: as §1

ScMyo3 = molecular target: ScMyo3
Outline: as §1

ScMyo5 = molecular target: ScMyo5
Outline: as §1

ScNbp2 = molecular target: ScNbp2
Outline: as §1

ScPex13 = molecular target: ScPex13
Outline: as §1

ScRvs167 = molecular target: ScRvs167
Outline: as §1

ScSho1 = molecular target: ScSho1
Outline: as §1

ScSla1-D1-D2 = molecular target: ScSla1-D1-D2
Outline: as §1

ScSla1-D3 = molecular target: ScSla1-D3
Outline: as §1

SpAbp1-D1 = molecular target: SpAbp1-D1
Outline: as §1

SpBbc1 = molecular target: SpBbc1
Outline: as §1

SpBzz1-D1 = molecular target: SpBzz1-D1
Outline: as §1

SpBzz1-D2 = molecular target: SpBzz1-D2
Outline: as §1

SpCyk3 = molecular target: SpCyk3
Outline: as §1

SpHof1 = molecular target: SpHof1
Outline: as §1

SpHof1-2 = molecular target: SpHof1-2
Outline: as §1

SpHof1-3 = molecular target: SpHof1-3
Outline: as §1

SpHse1 = molecular target: SpHse1
Outline: as §1

SpLsb1 = molecular target: SpLsb1
Outline: as §1

SpLsb4 = molecular target: SpLsb4
Outline: as §1

SpMyo1 = molecular target: SpMyo1
Outline: as §1

SpNbp2 = molecular target: SpNbp2
Outline: as §1

SpPex13 = molecular target: SpPex13
Outline: as §1

SpRvs167 = molecular target: SpRvs167
Outline: as §1

SpSla1-D1-D2 = molecular target: SpSla1-D1-D2
Outline: as §1

SpSla1-D3 = molecular target: SpSla1-D3
Outline: as §1

Binder: IPSRPAPKPPSSASA
- SPOT peptide array binding signal intensity (AgAbp1): 14
- SPOT peptide array binding signal intensity (AgBbc1): 289
- SPOT peptide array binding signal intensity (AgBem1-D1): 35
- SPOT peptide array binding signal intensity (AgBzz1-D1): 18
- SPOT peptide array binding signal intensity (AgBzz1-D2): 19
- SPOT peptide array binding signal intensity (AgCyk3): 1
- SPOT peptide array binding signal intensity (AgFus1): ≤ 0
- SPOT peptide array binding signal intensity (AgHof1): ≤ 0
- SPOT peptide array binding signal intensity (AgHse1): 50.5
- SPOT peptide array binding signal intensity (AgLsb1): 475
- SPOT peptide array binding signal intensity (AgLsb4): 12
- SPOT peptide array binding signal intensity (AgMyo5): 1790
- SPOT peptide array binding signal intensity (AgNbp2): 8100
- SPOT peptide array binding signal intensity (AgRvs167): 1.67
- SPOT peptide array binding signal intensity (AgSho1): ≤ 0
- SPOT peptide array binding signal intensity (AgSla1-D1-D2): 16
- SPOT peptide array binding signal intensity (AgSla1-D3): 3.25
- SPOT peptide array binding signal intensity (CaAbp1-D1): 102
- SPOT peptide array binding signal intensity (CaAbp1-D2): 128
- SPOT peptide array binding signal intensity (CaBbc1): 1300
- SPOT peptide array binding signal intensity (CaBem1-D1): 1620
- SPOT peptide array binding signal intensity (CaBzz1-D1): 1550
- SPOT peptide array binding signal intensity (CaBzz1-D2): 1510
- SPOT peptide array binding signal intensity (CaCyk3): 190
- SPOT peptide array binding signal intensity (CaFus1): 30
- SPOT peptide array binding signal intensity (CaHof1): ≤ 0
- SPOT peptide array binding signal intensity (CaHse1): 1.25
- SPOT peptide array binding signal intensity (CaLsb1): 1.25
- SPOT peptide array binding signal intensity (CaLsb4): 53.5
- SPOT peptide array binding signal intensity (CaMyo5): 156
- SPOT peptide array binding signal intensity (CaNbp2): 4920
- SPOT peptide array binding signal intensity (CaRvs167): 17
- SPOT peptide array binding signal intensity (CaRvs167-3): 2
- SPOT peptide array binding signal intensity (CaSho1): ≤ 0
- SPOT peptide array binding signal intensity (CaSla1-D1-D2): 2030
- SPOT peptide array binding signal intensity (CaSla1-D3): 46.5
- SPOT peptide array binding signal intensity (ScAbp1): 65
- SPOT peptide array binding signal intensity (ScBbc1): 502
- SPOT peptide array binding signal intensity (ScBem1-D1): ≤ 0
- SPOT peptide array binding signal intensity (ScBzz1-D1): 16
- SPOT peptide array binding signal intensity (ScBzz1-D2): 10
- SPOT peptide array binding signal intensity (ScCyk3): ≤ 0
- SPOT peptide array binding signal intensity (ScFus1): 4
- SPOT peptide array binding signal intensity (ScHof1): 1
- SPOT peptide array binding signal intensity (ScHse1): 40
- SPOT peptide array binding signal intensity (ScLsb1): 6
- SPOT peptide array binding signal intensity (ScLsb2): 55
- SPOT peptide array binding signal intensity (ScLsb3): 197
- SPOT peptide array binding signal intensity (ScLsb4): 9
- SPOT peptide array binding signal intensity (ScMyo3): 3540
- SPOT peptide array binding signal intensity (ScMyo5): 1990
- SPOT peptide array binding signal intensity (ScNbp2): 5880
- SPOT peptide array binding signal intensity (ScPex13): 2620
- SPOT peptide array binding signal intensity (ScRvs167): 149
- SPOT peptide array binding signal intensity (ScSho1): ≤ 0
- SPOT peptide array binding signal intensity (ScSla1-D1-D2): 6020
- SPOT peptide array binding signal intensity (ScSla1-D3): 233
- SPOT peptide array binding signal intensity (SpAbp1-D1): 40
- SPOT peptide array binding signal intensity (SpBbc1): 65
- SPOT peptide array binding signal intensity (SpBzz1-D1): 404
- SPOT peptide array binding signal intensity (SpBzz1-D2): 71.5
- SPOT peptide array binding signal intensity (SpCyk3): 2
- SPOT peptide array binding signal intensity (SpHof1): ≤ 0
- SPOT peptide array binding signal intensity (SpHof1-2): ≤ 0
- SPOT peptide array binding signal intensity (SpHof1-3): ≤ 0
- SPOT peptide array binding signal intensity (SpHse1): 52
- SPOT peptide array binding signal intensity (SpLsb1): 13.5
- SPOT peptide array binding signal intensity (SpLsb4): 136
- SPOT peptide array binding signal intensity (SpMyo1): 3740
- SPOT peptide array binding signal intensity (SpNbp2): 65
- SPOT peptide array binding signal intensity (SpPex13): 93.5
- SPOT peptide array binding signal intensity (SpRvs167): 202
- SPOT peptide array binding signal intensity (SpSla1-D1-D2): ≤ 0
- SPOT peptide array binding signal intensity (SpSla1-D3): 3
